# Screening data as filed in PubChem BioAssay.
# HT1080NT lethal: kills 2HG-producing HT-1080-NT fibrosarcoma cells; AID 686970; actives 1.6% (n = 360,000); Potency, µM (doses to about 46.1 µM), for inactives: at the top dose activity, negative = less viability, actives largely listed as cytotoxic; HT-1080-NT fibrosarcoma viability, CellTiter-Glo ATP luminescence, 48 h;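 note: NT is the 2HG producing partner of a matched IDH1 knockdown line; potency is the fitted concentration of half-maximal effect; 0% = DMSO-treated cells and -100% = media-only wells without cells; nearly all actives have a fitted effect of over 55% in size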
#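 HT-1080-NT fibrosarcoma cells (2HG-overproducing), 750 cells/well in RPMI with 5% FBS, dosed after 2 h and incubated 48 h at 37C. CellTiter-Glo luminescence normalized to DMSO and no-cell wells; concentration-response curves fitted and classed.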
# IL1B secr inh: inflammasome signaling inhibition, IL-1 beta readout. THP-1 LPS/ATP IL-1B secretion, AlphaLISA, 16 h; stronger effect = lower value. activity change, % at 57.5 µM. actives 4.7% (n = 360,000). AID 743279; in the data active = activity change below about -50%; inconclusive = mostly about -30% to -49%
#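 THP-1 cells pretreated 1 hr with compounds (up to 57.5 uM final), then stimulated with LPS (250 ng/mL final) plus ATP (1.25 mM final); secreted IL-1B measured by AlphaLISA after 16 hr, decreased signal indicating inhibition.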
# uPA generation: inhibitors of cell surface uPA generation; cell surface uPA generation assay, qHTS; Potency, µM (highest dose often 38.3 µM), without a hit: at the highest dose activity change, negative = inhibition, hits mostly inhibitors; actives 0.31% (n = 330,000); AID 540303; active = well fitted inhibition curve with a large enough effect; inconclusive = small, poorly fitted or top-dose-only effect; inactive = no such curve, though single readings can be large or run the other way; tested in mouse RAW 264.7 cells; note: potency is the fitted concentration of half-maximal effect; nearly all actives have a fitted effect of over 55% in size
# TDP1 cell CPT: DT40-hTDP1 cell growth loss with CPT | chicken DT40 Tdp1-/-;hTDP1 cells + 20 nM CPT, ATP luminescence, 48 h | Potency, µM (doses to about 46.2 µM), without a hit: at the top dose activity change, negative = growth inhibition, hits mostly inhibitors | actives 12% (n = 420,000) | AID 686979; note: potency is the fitted concentration of half-maximal effect; nearly all actives have a fitted effect of over 55% in size
#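 Chicken DT40 Tdp1-/- cells complemented with human TDP1, 400 cells/well, exposed to compounds plus 20 nM camptothecin for at least 48 h at 37 C; viability read as ATP content by CellTiter-Glo luminescence.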
# DT40 TDP1 no CPT: qHTS for Inhibitors of human tyrosyl-DNA phosphodiesterase 1 (TDP1): qHTS in cells in absence of CPT. DT40 Tdp1-/- hTDP1 cells, no CPT, ATP luminescence, 48 h. Potency, µM (highest dose often 46.2 µM), for inactives: at the top dose activity change, negative = growth inhibition, usual class: inhibitors. actives 15% (n = 420,000); note: potency is the fitted concentration of half-maximal effect; nearly all actives have a fitted effect of over 55% in size
#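 Chicken DT40 Tdp1-/- cells stably complemented with human TDP1 were seeded at 400 cells/well with DMSO in place of 20 nM camptothecin. After compound pinning, cells grew at least 48 hr at 37 °C; viability read by CellTiter-Glo luminescence.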
# HT1080 IDH1KD tx: HT-1080 IDH1 knockdown cell toxicity (counter line); HT-1080 IDH1 knockdown viability, ATP luminescence, 48 h; Potency, µM (titrated, usually from 46.1 µM), for inactives: top-dose activity, negative = toxicity, most hits filed as cytotoxic; actives 2% (n = 360,000); AID 686971;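 note: potency is the fitted concentration of half-maximal effect; 0% = DMSO wells and -100% = cell-free medium wells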
#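 Cytotoxicity counter-line: IDH1KD HT-1080, 48 h, CellTiter-Glo. Curves classed by r2, magnitude and activity.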
# Active calls of the source: *; u = inconclusive; x = not tested or not shown; [ ] = another dose, or the depositor's remark. A selection: hits, their analogues and other compounds. The true share with any hit is near 19%. Unless noted, calls come from the whole dose curve; as a rule, active = well fitted curve in the direction sought with a large enough effect; inconclusive = small, poorly fitted or top-dose-only effect, or another doubt; inactive = no such curve, though single readings can be large; an effect the other way counts as inactive or inconclusive. Unless noted, % is set by controls: 0 for no effect and ±100 for the full control effect.
SMILES,HT1080NT lethal,IL1B secr inh,uPA generation,TDP1 cell CPT,DT40 TDP1 no CPT,HT1080 IDH1KD tx
CC1=C(C(=O)Nc2ccc(C)c(C)c2)C2(CCCCCC2)OC1=O,x,x,x,15µM*,u,x
COc1ccc(/C=C/C(=O)Nc2ccccc2)cc1OC,u,u,1%,1%,12%,13%
Cc1ccc(N(C(=O)c2ccco2)C(C(=O)NC2CCCC2)c2cccnc2)cc1C (stereo not given),-14%,18,8%,-6%,-7%,-11%
CCCc1nc2cc3c(cc2[nH]1)n(C)c(=O)n3C,27%,8,-4%,9%,17%,u
O=C(Nc1ccc(F)cc1)c1nc(S(=O)(=O)Cc2ccccc2)ncc1Cl,23µM*,-95*,u,2.1µM*,1.6µM*,15µM*
CNC(C)C#Cc1ccc2c(=O)c3cc(C)c(C)cc3oc2c1 (stereo not given),-12%,u,-13%,u,29µM*,1%
CCN1CCN(C(CC(C)C)c2nnnn2CS(=O)(=O)c2ccc(C)cc2)CC1 (stereo not given),-15%,-73*,4%,8%,-18%,1%
CCCN(Cc1cccs1)C(=O)Nc1cc(Cl)ccc1C,x,x,x,u,23µM*,x
CCN1C(=O)c2ccccc2S(=O)c2ccc(C(=O)N3CCN(c4ccccc4)CC3)cc21 (stereo not given),x,x,x,u,18µM*,x
O=C(N[C@H]1/C=C\[C@@H](O)CCCC1)OCc1ccccc1,2%,-14,u,4%,-3%,2%
CCc1nc2ccccc2n2c(-c3ccccc3)c3c(=O)n(C)c(=O)n(C)c3c12,x,x,x,15µM*,21µM*,x
CC1=C(CCN2CCN(C3CCCC3)C(CCO)C2)C(C)(C)CCC1 (stereo not given),-26%,-9,1%,21µM*,u,-21%
O=C1N/C(=N\N=C\c2ccc3ncccc3c2)SC1Cc1ccc(SC(F)F)cc1 (stereo not given),-7%,17,x,-15%,-27%,14%
Cc1ccc(OCc2ccc(C(=O)NN)o2)c([N+](=O)[O-])c1,-14%,0,3%,-3%,-1%,2%
Cc1nc(C(=O)Nc2ccccc2)sc1C(=O)Nc1ccccc1,-13%,-24,6%,18µM*,u,2%
C=C1c2ccccc2S(=O)(=O)N(Cc2ccccc2)C1COCc1ccccc1 (stereo not given),-2%,-3,8%,-30%,-27%,1%
COc1ccc(/C=C2\SC(=S)N(CCC(=O)Nc3ccc(O)cc3)C2=O)cc1,u,16,-2%,-1%,-4%,0%
CSc1nc2sc3c(c2c(=O)n1-c1ccccc1C)CCCC3,x,x,x,23µM*,16µM*,x
Cn1nnc(NCc2cc(Br)ccc2OCc2ccccc2F)n1,0%,4,-8%,-29%,-10%,-8%
CNC(=O)C[C@@H]1CC[C@@H]2[C@H](COC[C@H](O)CN2S(=O)(=O)c2ccccc2Cl)O1,14%,-1,x,-3%,-5%,15%
CCCCNC(=O)c1c(N)[nH]c(C(=O)c2ccccc2)c1-c1ccc(Cl)cc1,10%,3,x,2%,-15%,2%
CC(C)=CCOc1c2ccoc2cc2oc(=O)ccc12,-1%,35,-18%,-1%,-14%,3%
COc1cc(C(=O)Nc2ccc(C)cn2)ccc1OCC(=O)N1CCOCC1,-3%[9.24 µM],4,-16%,-1%,12%,6%
O=C(Cn1cnc2ccccc2c1=O)c1cccs1,-1%,-19,-5%,-12%,u,2%
CCOC(=O)C1(CC2CCCCO2)CCN(Cc2nc3ccccc3[nH]2)CC1 (stereo not given),-3%,10,-2%,u,-10%,3%
SMILES,HT1080NT lethal,IL1B secr inh,uPA generation,TDP1 cell CPT,DT40 TDP1 no CPT,HT1080 IDH1KD tx
CCc1noc(C)c1C(=O)NCCN1C(=O)S/C(=C\c2ccccc2F)C1=O,0%,6,x,18µM*,18µM*,2%
COCCNC(=O)CN(Cc1ccc(F)cc1)C(=O)CCC(=O)Nc1nccs1,10%,9,6%,-15%,-4%,6%
COc1ccc(OCC(=O)N2CCc3ccccc32)c([N+](=O)[O-])c1,4%,-20,x,-21%,-18%,-1%
Cc1[nH]c2ccc(F)cc2c1CCN(Cc1ccncc1)C(=S)Nc1ccccc1,-28%,-70*,-6%,-9%,-25%,-19%
O=C(NC1CCCCC1)C(c1cccnc1)N(C(=O)CCl)c1ccc(F)cc1 (stereo not given),13µM*,-103*,-13%,0.52µM*,0.58µM*,10µM*
CC1CCN(c2ccc(-c3cccs3)nn2)CC1,u,-4,0.89µM*,u,10µM*,-22%
O=C(c1ccccc1Br)N1CCN(c2ccc([N+](=O)[O-])c(N3CCOCC3)c2)CC1,13%,-1,-20%,-16%,-16%,23%
CN(C)c1ccc(/C=C/c2cccc[n+]2[O-])cc1,18%,x,-13%,2%,4%,8%
C(=N\c1ncnc2sccc12)/NOCc1ccccc1,-15%,u,-5%,23µM*,9.2µM*,-11%[9.24 µM]
CC(C)Oc1ccc(CNC(=O)c2ccc(NC(=O)N3CC(C)Sc4ccccc43)cc2)cc1 (stereo not given),x,x,x,21µM*,-106%,x
Cc1nc2ccccc2nc1C,x,x,x,10%,6%,x
CN(C(=O)C(C)(C)C)c1ccc(OCC(=O)N2CCc3ccccc3C2)cc1,u,-16,-10%,u,16µM*,-29%
COc1ccc(NC(=S)N(CCCN2CCCC2)Cc2ccco2)cc1,12%,-5,-3%,2%,-5%,22%
Cc1ccc2c(c1)nnn2C1CCN(CC(=O)NCCc2ccccc2)CC1,-1%,-68*,6%,u,u,4%
COc1ccc(-c2csc(C(C)(O)c3ccc(F)c(F)c3)n2)cc1 (stereo not given),u,22,x,u,u,u
O=C1OC[C@H]2CCCN2C(=O)[C@@H](CC(=O)N(CCO)Cc2ccccc2)C/C=C\C[C@@H]1Cc1ccc(F)cc1,-9%,-25,-21%,7.3µM*,18µM*,0%
